In PubChem BioAssay:
Where “and” joins values, the source holds several entries; their conditions need not be identical. Equal entries are not always repeated. Results filed as inconclusive are left out. Calls of active or inactive are those of the source.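 How the source made its calls, unless noted: active means normalized viability below 100% at a tested concentration; inactive means the rest.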

What was measured:
[1] = drug combination growth inhibition, ovarian cancer – cell-based, oncology-focused library, rucaparib conditional, profiling panel (AID 1508598); conditions: patient-derived ovarian cancer cells, CellTiter-Glo viability, 144 h, stronger effect = lower value
[2] = viability loss in pontine glioma line – cell-based, SU-DIPG-XVII, MIPE5.0, CellTiter-Glo, qHTS, dose response (AID 1347060; cut-off not given, nearly all actives have AC50 up to about 26 µM;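 on AC50: cells exposed to compound for 48 hours before viability readout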); conditions: CellTiter-Glo ATP luminescence
[3] = viability loss in pontine glioma line – cell-based, SU-DIPG-XIII, MIPE4.0, CellTiter-Glo, qHTS, dose response (AID 1347061; cut-off not given, nearly all actives have AC50 up to about 37 µM;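 further: cells exposed to compound for 48 hours before readout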); conditions: CellTiter-Glo ATP luminescence
[4] = viability loss in pontine glioma line – cell-based, JHH-DIPG-1, MIPE4.0, CellTiter-Glo, qHTS, dose response (AID 1347062; cut-off not given, nearly all actives have AC50 up to about 27 µM;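 on AC50: cells exposed to compound for two days before readout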); conditions: JHH-DIPG-1 viability, CellTiter-Glo ATP luminescence
[5] = viability loss in pontine glioma line – cell-based, SU-DIPG-XIII, MIPE5.0, CellTiter-Glo, qHTS, dose response (AID 1347064; cut-off not given, nearly all actives have AC50 up to about 23 µM); conditions: CellTiter-Glo ATP luminescence
[6] = viability loss in pontine glioma line – cell-based, SU-DIPG-XXV, MIPE5.0, CellTiter-Glo, qHTS, dose response (AID 1347065; cut-off not given, nearly all actives have AC50 up to about 26 µM;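 further: cells exposed to compound for 48 hours before ATP readout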); conditions: CellTiter-Glo ATP luminescence
[7] = JHH-DIPG-1 glioma cell viability, MIPE5.0 library, CellTiter-Glo luminescence, qHTS (AID 1347067; cut-off not given, nearly all actives have AC50 up to about 26 µM;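 further: cells exposed to compound for 48 hours before readout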); conditions: JHH-DIPG-1 glioma viability, CellTiter-Glo ATP luminescence
[8] = growth inhibition of DIPG cells – cell-based, MIPE5.0 library, qHTS (AID 1347068; cut-off not given, nearly all actives have IC50 up to about 30 µM); conditions: SU-DIPG-XXV viability
[9] = viability loss in pontine glioma line – cell-based, SU-DIPG-IV, MIPE4.0, CellTiter-Glo, qHTS, dose response (AID 1347063; cut-off not given, nearly all actives have AC50 up to about 30 µM;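 further: compound exposure lasted 48 hours before the viability readout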); conditions: CellTiter-Glo ATP luminescence
[10] = viability loss with induced miR-34 in A549 – imaging, A549 dox-inducible miR-34, nuclei and caspase counts, primary screen (AID 1347080;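 active means compounds whose cell count with miR-34 switched on is under 0.7 times the count with it off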); conditions: A549 miR-34 inducible, Hoechst nuclei count, 48 h
[11] = MELAS cybrid and Rieske KO viability enhancers – cell-based, MELAS cybrids, Rieske KO mouse fibroblasts, CellTiter-Glo, primary screen (AID 1508586;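 active means mean z-score across replicates of 1.96 or higher in either the MELAS or the Rieske mutant cell line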;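 further: z relative to plate mean and SD of compound and empty wells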); conditions: low glucose
[12] = growth inhibition, single agent or in combination, cell-based, chromothripsis tumors, cisplatin or BGB combos (AID 1671449; in the data active means inhibition above about 80%;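 further: cells exposed for 96 hours; 0% = vehicle DMSO and 100% = killing by high DMSO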); conditions: LFS_MB_P medulloblastoma cells
[13] = growth inhibition, single agent and combos, cell-based, chromothripsis tumors, cisplatin or BGB combos (AID 1671450; in the data active means inhibition above about 80%;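 further: cells exposed to compound for four days; 0% = vehicle DMSO and 100% = cell killing by high DMSO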); conditions: HDN33 neuroblastoma cells, stronger effect = higher value
[14] = growth inhibition, single agents and combos, ICB984, cell-based, cisplatin or BGB combos, synergistic combos for chromothripsis tumors (AID 1671451; call rule not given here;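 further: cells exposed for 96 hours before readout; 0% = vehicle DMSO and 100% = killing by high DMSO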); conditions: ICB984 medulloblastoma cells, drug combinations, stronger effect = higher value
[15] = growth inhibition, single agents and combos, HTB85, cell-based, BGB or cisplatin IC20 combos, synergistic combos for chromothripsis tumors (AID 1671453; in the data active means inhibition above about 80%;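 further: cells exposed for 96 hours before readout; 0% = vehicle DMSO and 100% = high DMSO killing control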); conditions: HTB85 osteosarcoma cells, drug combinations, stronger effect = higher value
[16] = growth inhibition, MDA-MB-436, cell-based, BGB or cisplatin combos, synergistic combos for chromothripsis tumors (AID 1671458; call rule not given here;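 further: cells exposed for 96 hours; 0% = vehicle DMSO and 100% = killing by high DMSO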); conditions: MDA-MB-436 breast carcinoma growth inhibition, drug combinations, stronger effect = higher value
[17] = BT084 cell growth, single and combined drugs, ICGC_MB145, cisplatin and BGB IC40 combos (AID 1671461; in the data active means inhibition above about 80%;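 further: cells exposed to drugs for 96 hours; 0% = vehicle DMSO and 100% = high DMSO full killing control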); conditions: BT084 medulloblastoma cells, drug combinations, stronger effect = higher value
[18] = RCMB18 cell growth, single agent and combined, cisplatin and BGB IC40 combos (AID 1671462; in the data active means inhibition above about 80%;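 further: cells exposed to compound for four days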); conditions: RCMB18 medulloblastoma cells, stronger effect = higher value
[19] = growth inhibition of DIPG cells – cell-based, MIPE4.0 library, CellTiter-Glo luminescence, qHTS (AID 1347066; cut-off not given, nearly all actives have AC50 up to about 30 µM;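 further: cells exposed to compound for 48 hours before readout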); conditions: SU-DIPG-VI viability, CellTiter-Glo ATP luminescence

Cc1ccc(NC(=O)c2cccc(C(C)(C)C#N)c2)cc1Nc1ccc2ncn(C)c(=O)c2c1
viability ([1]; at 0.0195 µM, OCI-P5x cells, with rucaparib 20 µM, 100% = cells with rucaparib alone): 109% (inactive)
viability ([1]; at 0.0195 µM, OCI-P5x cells, without rucaparib): 95% (active)
viability ([1]; at 0.0781 µM, OCI-C5x cells, with rucaparib 10 µM, 100% = cells with rucaparib alone): 115% (inactive)
viability ([1]; at 0.0781 µM, OCI-C5x cells, without rucaparib): 121% (inactive)
viability ([1]; at 0.0781 µM, OCI-P5x cells, with rucaparib 20 µM, 100% = cells with rucaparib alone): 84.1% (active)
viability ([1]; at 0.0781 µM, OCI-P5x cells, without rucaparib): 82.8% (active)
viability ([1]; at 0.313 µM, OCI-C5x cells, with rucaparib 10 µM, 100% = cells with rucaparib alone): 112% (inactive)
viability ([1]; at 0.313 µM, OCI-C5x cells, without rucaparib): 125% (inactive)
viability ([1]; at 0.313 µM, OCI-P5x cells, with rucaparib 20 µM, 100% = cells with rucaparib alone): 68.7% (active)
viability ([1]; at 0.313 µM, OCI-P5x cells, without rucaparib): 85.5% (active)
viability ([1]; at 1.25 µM, OCI-C5x cells, with rucaparib 10 µM, 100% = cells with rucaparib alone): 108% (inactive)
viability ([1]; at 1.25 µM, OCI-C5x cells, without rucaparib): 127% (inactive)
viability ([1]; at 1.25 µM, OCI-P5x cells, with rucaparib 20 µM, 100% = cells with rucaparib alone): 73.2% (active)
viability ([1]; at 1.25 µM, OCI-P5x cells, without rucaparib): 81.8% (active)
viability ([1]; at 5 µM, OCI-C5x cells, with rucaparib 10 µM, 100% = cells with rucaparib alone): 127% (inactive)
viability ([1]; at 5 µM, OCI-C5x cells, without rucaparib): 140% (inactive)
viability ([1]; at 5 µM, OCI-P5x cells, with rucaparib 20 µM, 100% = cells with rucaparib alone): 67.4% (active)
viability ([1]; at 5 µM, OCI-P5x cells, without rucaparib): 22.1% (active)

O=C(O)C1=CC(O)C(O)[C@H](O)C1 (stereo partly specified)
outcome [2]: inactive
outcome [3]: inactive
outcome [4]: inactive
outcome [5]: inactive
outcome [6]: inactive
outcome [7]: inactive
outcome [8]: inactive

CN1CCc2c(c3ccccc3n2Cc2ccc(C(=O)NO)cc2)C1
AC50 [2]: 23.5 µM (active)
outcome [3]: inactive
AC50 [4]: 23.5 µM (active)
AC50 [9]: 20.9 µM (active)
AC50 [7]: 20.9 µM (active)
outcome [8]: inactive
fold change ([10]; stronger effect = lower value, cell number ratio, induced over uninduced): 0.909 (inactive) and 0.928 (inactive)
fold change ([10]; measured here: relative caspase fold change +Dox/-Dox): 0.692 and 0.727
cell count ([10]; measured here: total cells with miR-34 induction, stronger effect = lower value): 8690 and 9370
cell count ([10]; measured here: total cells without miR-34 induction): 9560 and 10100
z-score ([11]; MELAS cybrid survival, CellTiter-Glo 48 h, stronger effect = higher value): -0.421 (inactive) and -0.386 (inactive)
z-score ([11]; Rieske KO mouse fibroblast survival, CellTiter-Glo 72 h): 1.15 and -0.701
inhibition ([12]; at 0.5 µM, stronger effect = higher value): -24.1% (inactive) and -14.7% (inactive)
inhibition ([12]; measured here: combination with BGB IC20, at 0.005 µM): -28.6% and -21.3%
inhibition ([12]; measured here: combination with BGB IC40, at 0.005 µM): -40.9% and -27%
inhibition ([12]; measured here: combination with BGB IC40, at 0.05 µM): -19.2% and -45.3%
inhibition ([12]; measured here: combination with cisplatin, at 0.5 µM, stronger effect = higher value): -23.9% and 9.39%
inhibition ([12]; measured here: combination with cisplatin, at 5 µM, stronger effect = higher value): -11.8% and 7.46%
inhibition ([13]; BGB combo, at 5 µM): 2.45% and 27.4%
inhibition ([13]; at 0.5 µM): 4.53% (inactive) and -0.32% (inactive)
inhibition ([13]; cisplatin combo, at 5 µM): 19.6% and 28.9%
inhibition ([13]; measured here: with BGB IC20 combination, at 0.5 µM): -5.55% and 4.06%
inhibition ([13]; measured here: with cisplatin IC20 combination, at 0.5 µM): 15% and 5.2%
inhibition ([13]; single agent, at 5 µM): 25.9% and 54.8%
inhibition ([14]; BGB IC20 combo, at 0.005 µM): 22.3% and -11.7%
inhibition ([14]; BGB IC40 combo, at 0.005 µM): -10.2% and -27.7%
inhibition ([14]; BGB IC40 combo, at 0.05 µM): -9.66% and -9.28%
inhibition ([14]; at 0.5 µM): -11.2% (inactive) and -22.9% (inactive)
inhibition ([14]; cisplatin combo, at 0.05 µM): -15.3% and -13.2%
inhibition ([14]; cisplatin combo, at 0.5 µM): -16.4% and -10.9%
inhibition ([14]; cisplatin combo, at 5 µM): -14% and -10.1%
inhibition ([14]; measured here: 5 uM single agent, at 5 µM): -11.5% and -12.4%
inhibition ([15]; at 0.5 µM): 0.33% (inactive) and -0.18% (inactive)
inhibition ([15]; measured here: with BGB IC20, at 0.5 µM): 0.483% and -9.65%
inhibition ([15]; measured here: with BGB IC20, at 5 µM): 26.3% and 10.4%
inhibition ([15]; measured here: with cisplatin IC20, at 0.5 µM): -3.56% and 12.2%
inhibition ([15]; measured here: with cisplatin IC20, at 5 µM): 24.2% and 27.5%
inhibition ([15]; single agent, at 5 µM): 18.4% and 13.9%
inhibition ([16]; at 0.5 µM): -13.8% (inactive) and -2.54% (inactive)
inhibition ([16]; measured here: BGB combination, at 0.5 µM): -10.6% and -7.29%
inhibition ([16]; measured here: BGB combination, at 5 µM): -5.66% and 0.993%
inhibition ([16]; measured here: cisplatin combination, at 0.5 µM): -25.1% and 2.46%
inhibition ([16]; measured here: cisplatin combination, at 5 µM): -15.3% and 18.8%
inhibition ([17]; at 0.5 µM): 2.15% (inactive) and 0.779% (inactive)
inhibition ([17]; cisplatin combination, at 0.5 µM): 8.01% and -20.4%
inhibition ([17]; cisplatin combination, at 5 µM): -145% and 19.9%
inhibition ([17]; measured here: BGB IC40 combination 0.05 uM, at 0.05 µM): -20.5% and 21.4%
inhibition ([17]; single agent, at 5 µM): 2.48% and 3.3%
inhibition ([18]; at 0.5 µM): -9.94% (inactive) and 3.3% (inactive)
inhibition ([18]; cisplatin combo, at 5 µM): 1.27% and 18.1%
inhibition ([18]; measured here: BGB IC40 combination, at 0.05 µM): -31.8% and 8.24%
inhibition ([18]; measured here: combination with cisplatin, at 0.5 µM): -21.5% and 43%
inhibition ([18]; single agent, at 5 µM): 12.1% and 14.4%

CCCCC(F)(F)[C@@]1(O)CC[C@H]2[C@@H](CC(=O)[C@@H]2CCCCCCC(=O)O)O1
outcome [2]: inactive
outcome [3]: inactive
outcome [4]: inactive
outcome [5]: inactive
outcome [6]: inactive
outcome [19]: inactive
outcome [7]: inactive
outcome [8]: inactive
